Measured values reported in PubChem BioAssay (Tox21).
Results filed as inconclusive are left out. A call without a number means that no potency is given here. Active and inactive are the calls of the source. Unless noted, calls come from the whole dose curve; as a rule, active = well fitted curve in the direction sought with a large enough effect in the repeat runs; inconclusive = weak or mixed curves; inactive = no such curve, though single readings can be large; an effect the other way counts as inactive or inconclusive.

Tests used:
[1] = target: Estrogen receptor beta (Homo sapiens) (UniProt Q92731); assay: qHTS assay to identify small molecule agonists of the estrogen receptor beta (ER-beta) signaling pathway (AID 1259377; active = well fitted activation curve with a large enough effect in the signal ratio in the repeat runs, not every such curve was filed as active; the % refers to the signal ratio)
Outline: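 A UAS-controlled beta-lactamase reporter in ER-beta-UAS-bla HEK293T cells reports receptor activation. Compounds act for 16 hr at 37C in 2% charcoal-stripped serum, and a FRET substrate is read by fluorescence after 2 hours.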

[2] = target: Estrogen receptor beta (Homo sapiens) (UniProt Q92731); assay: qHTS assay to identify small molecule antagonists of the estrogen receptor beta (ER-beta) signaling pathway (AID 1259378; active = well fitted inhibition curve with a large enough effect in the signal ratio in the repeat runs, not every such curve was filed as active; the % refers to the signal ratio; note: potency is the fitted concentration of half-maximal effect)
Outline: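 Antagonist mode: compounds added to beta-lactamase reporter HEK293T ER-beta-UAS cells stimulated with E2 (1nM final), 16 hr at 37C. LiveBLAzer B/G FRET substrate, 2 hours room temperature, fluorescence read-out.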

[3] = qHTS assay to identify small molecule agonists of the androgen receptor (AR) signaling pathway in the presence of an antagonist - cell viability counter screen (AID 1259379);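 note: MDA-kb2 human breast cancer cells carrying an MMTV luciferase reporter; series mostly up to about 92 µM; nearly all actives have a fitted effect of over 25% in size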
Outline: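 Viability counter screen: CellTiter-Fluor fluorescence, measured in the same wells as the luciferase read-out. MDA-kb2 cells, 3,000/well, with nilutamide at 3.0uM final and compounds at 15 concentrations, 16 hr at 37C, 0% CO2.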

[4] = qHTS assay to identify small molecule agonists of the estrogen receptor beta (ER-beta) signaling pathway - cell viability counter screen (AID 1259380); note: nearly all actives have a fitted effect of over 30% in size
Outline: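 Luminescence read-out (CellTiter-Glo, 30 min, room temp) taken in the same wells as the beta-lactamase reporter assay; ER-beta-UAS-bla HEK293T cells exposed to DMSO-dissolved compounds for 16 hr at 37C in 2% charcoal-stripped FBS medium.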

[5] = qHTS assay to identify small molecule antagonists of the estrogen receptor beta (ER-beta) signaling pathway - cell viability counter screen (AID 1259382);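 note: HEK293T cells carrying ER-beta-UAS-bla reporter stimulated with estradiol; series mostly up to about 92 µM; nearly all actives have a fitted effect of over 55% in size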
Outline: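 Luminescent ATP read-out (CellTiter-Glo, 30 min, RT) taken in the same wells as the bla reporter assay. HEK293T ER-beta-UAS-bla cells in 2% charcoal-stripped FBS were exposed to compounds with 1nM E2 for 16 hr at 37C.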

[6] = target: Estrogen receptor (Homo sapiens) (UniProt P03372); assay: qHTS assay to identify small molecule agonists of the estrogen receptor alpha (ER-alpha) signaling pathway in the presence of an antagonist (AID 1259383; calls by dose curve; note: top concentration of the series differs between compounds; nearly all actives have a fitted effect of over 15% in size)
Outline: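 Luciferase luminescence (ONE-Glo, 30min at room temperature) measured in VM7Luc4E2 cells after 22hr compound exposure at 15 concentrations, with 10.0nM ICI-182,780 final present; cells express endogenous ER-alpha and carry four EREs upstream of luciferase.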

[7] = qHTS assay to identify small molecule agonists or antagonists of the thyroid stimulating hormone receptor (TSHR) signaling pathway - wild type cell line counter screen (AID 1259384; calls by dose curve)
Outline: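 Counter screen in untransfected Hek293: compounds (15-point titration, triplicate) plus phosphodiesterase inhibitor Ro20-1724 added after 18 h plating; 30 min RT. Intracellular cAMP via competitive d2/cryptate immunoassay, 1 h incubation.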

[8] = target: Thyrotropin receptor (Homo sapiens) (UniProt P16473); assay: qHTS assay to identify small molecule antagonists of the thyroid stimulating hormone receptor (TSHR) signaling pathway (AID 1259385; calls by dose curve; note: nearly all actives have a fitted effect of over 20% in size; note: potency is the fitted concentration of half-maximal effect)
Outline: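 Antagonist mode: compound-treated TSHR-expressing HEK293 cells were stimulated with 1.5 ng/mL TSH (final) in presence of Ro20-1724 for 30 min at RT. HTRF cAMP detection after 1 h; each compound tested at 15 concentrations, triplicate.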

[9] = qHTS assay to identify small molecule agonists of the estrogen receptor alpha (ER-alpha) signaling pathway in the presence of an antagonist - cell viability counter screen (AID 1259386);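 note: series mostly up to about 92 µM; cells exposed to compounds for 22 h at 37 °C before the viability read; nearly all actives have a fitted effect of over 30% in size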
Outline: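 Read-out: CellTiter-Fluor fluorescence after 1hr reagent incubation, measured in the same wells as the luciferase readout. VM7Luc4E2 cells were exposed to 15 compound concentrations with 10.0nM ICI-182,780 for 22hr at 37C.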

[10] = target: Progesterone receptor (Homo sapiens) (UniProt P06401); assay: qHTS assay to identify small molecule agonists of the progesterone receptor (PR) signaling pathway (AID 1346784; calls by dose curve; note: nearly all actives have a fitted effect of over 30% in size)
Outline: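 Agonist mode, quantitative HTS format in a HEK 293T line expressing a UAS-controlled beta-lactamase reporter; 16 hr compound exposure at 37C in 2% charcoal-stripped FBS, then LiveBLAzer B/G FRET fluorescence.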

[11] = target: Progesterone receptor (Homo sapiens) (UniProt P06401); assay: qHTS assay to identify small molecule antagonists of the progesterone receptor (PR) signaling pathway (AID 1346795; active = well fitted inhibition curve with a large enough effect in the signal ratio in the repeat runs, not every such curve was filed as active; the % refers to the signal ratio; note: potency is the fitted concentration of half-maximal effect)
Outline: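 HEK293T PR-UAS-bla reporter cells in charcoal-stripped serum (2%) received compound after a 6 hr settling period, followed by R5020 agonist at 1 nM final; 16 hr incubation preceded the FRET substrate step and fluorescence measurement.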

[12] = qHTS assay to identify small molecule antagonists of the progesterone receptor (PR) signaling pathway - cell viability counter screen (AID 1346798); note: series mostly up to about 92 µM; nearly all actives have a fitted effect of over 50% in size
Outline: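 Same-well multiplex: after 16 hr at 37C with compound and R5020 stimulation, HEK293T cells carrying a UAS-bla reporter received LiveBLAzer substrate (2 hr RT), then CellTiter-Glo (30 min RT) for luminescent viability.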

[13] = qHTS assay to identify small molecule antagonists of the TGF-beta/Smad signaling pathway - cell viability counter screen (AID 1346824); note: nearly all actives have a fitted effect of over 50% in size
Outline: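 Cytotoxicity counter-screen run in the same wells as the beta-lactamase Smad reporter read: CellTiter-Glo luminescence after 30 min at room temperature. HEK 293T SBE-bla cells had 5 hr compound exposure at 37 C with TGF-beta1 (0.25 ng/mL stock).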

[14] = qHTS assay to identify small molecule agonists of the TGF-beta/Smad signaling pathway - cell viability counter screen (AID 1346829); note: top concentration of the series differs between compounds; nearly all actives have a fitted effect of over 45% in size
Outline: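 Tox21 qHTS format: SBE-bla HEK 293T cells treated with DMSO-dissolved compounds for 5 hr; CellTiter-Glo luminescence after 30 min at room temperature.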

[15] = qHTS assay to identify small molecule agonists of the TGF-beta/Smad signaling pathway (AID 1346859; active = well fitted activation curve with a large enough effect in the signal ratio in the repeat runs, not every such curve was filed as active; the % refers to the signal ratio; note: series mostly up to about 77 µM)
Outline: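 Smad-responsive beta-lactamase reporter cells (HEK 293T) received compounds from DMSO stocks after overnight attachment, were incubated 5 hr, then treated 2 hr with FRET substrate before dual-emission fluorescence measurement (405 nm excitation).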

[16] = target: Thyrotropin-releasing hormone receptor (Homo sapiens) (UniProt P34981); assay: qHTS assay to identify small molecule antagonists of the thyrotropin-releasing hormone receptor (TRHR) signaling pathway (AID 1346877; active = well fitted inhibition curve with a large enough effect in the repeat runs, not every such curve was filed as active; note: series mostly up to about 51 µM)
Outline: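 HEK293/TRHR cells, 18 h, 37 °C; Ca2+ dye 2 h; cpd 5 min RT; TRH 1 nM final; fluorescence read 3 min, 1 s intervals; 15 concs, triplicate.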

[17] = target: Thyrotropin-releasing hormone receptor (Homo sapiens) (UniProt P34981); assay: qHTS assay to identify small molecule agonists of the thyrotropin-releasing hormone receptor (TRHR) signaling pathway (AID 1346891; calls by dose curve;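 note: HEK293 cells expressing TRHR with calcium dye readout; series mostly up to about 58 µM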)
Outline: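 Agonist-mode calcium mobilisation screen: TRHR-transfected HEK293 cells cultured overnight (18 h), dye-loaded for 2 h at 37 °C, exposed to compounds, and monitored by fluorescence for 3 min.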

[18] = Human pregnane X receptor (PXR) small molecule agonists, qHTS cell viability counter screen (AID 1346977); note: nearly all actives have a fitted effect of over 50% in size
Outline: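 Measures live-cell protease fluorescence (CellTiter-Fluor) in PXR-Luc HepG2 cells treated 24hr with compounds at 37C. Cells had 5hr to attach before pin transfer of DMSO solutions.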

[19] = target: Androgen receptor (Homo sapiens) (UniProt P10275); assay: qHTS assay to identify small molecule agonists of the androgen receptor (AR) signaling pathway in the presence of an antagonist (AID 1259381; calls by dose curve; note: nearly all actives have a fitted effect of over 15% in size)
Outline: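 Luciferase read-out (ONE-Glo, 30min room temperature) in MDA-kb2 MMTV-reporter cells; agonist mode run in presence of AR antagonist nilutamide, 3.0uM final. Compounds tested as 15-point series, 16hr exposure at 37C, 0% CO2.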

[20] = qHTS assay to identify small molecule agonists of the progesterone receptor (PR) signaling pathway - cell viability counter screen (AID 1346799; calls by dose curve; note: nearly all actives have a fitted effect of over 45% in size)
Outline: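 Counter screen for cytotoxicity: compound-treated PR-UAS-bla HEK293T cells (16 hr, 37C, 5% CO2) were assayed with CellTiter-Glo, luminescence measured after 30 min at room temperature.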

Estrogen receptor (Homo sapiens), sequence (P03372 whole entry, looked up): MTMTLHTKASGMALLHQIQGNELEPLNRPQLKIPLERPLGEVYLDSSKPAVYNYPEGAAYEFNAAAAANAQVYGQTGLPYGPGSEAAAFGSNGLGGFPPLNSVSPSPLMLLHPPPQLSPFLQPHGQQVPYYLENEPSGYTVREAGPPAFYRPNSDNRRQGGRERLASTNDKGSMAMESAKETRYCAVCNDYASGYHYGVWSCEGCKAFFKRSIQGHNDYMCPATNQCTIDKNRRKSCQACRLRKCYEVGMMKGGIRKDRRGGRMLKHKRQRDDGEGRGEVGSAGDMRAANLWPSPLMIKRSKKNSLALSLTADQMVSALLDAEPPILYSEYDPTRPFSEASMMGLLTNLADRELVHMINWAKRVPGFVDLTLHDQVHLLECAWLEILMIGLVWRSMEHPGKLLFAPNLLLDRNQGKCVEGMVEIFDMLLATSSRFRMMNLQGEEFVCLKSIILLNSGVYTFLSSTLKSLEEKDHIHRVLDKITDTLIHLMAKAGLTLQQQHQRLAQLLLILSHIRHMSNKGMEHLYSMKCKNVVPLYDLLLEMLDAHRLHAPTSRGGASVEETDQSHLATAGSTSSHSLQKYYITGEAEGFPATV
Androgen receptor (Homo sapiens), sequence (P10275 whole entry, looked up): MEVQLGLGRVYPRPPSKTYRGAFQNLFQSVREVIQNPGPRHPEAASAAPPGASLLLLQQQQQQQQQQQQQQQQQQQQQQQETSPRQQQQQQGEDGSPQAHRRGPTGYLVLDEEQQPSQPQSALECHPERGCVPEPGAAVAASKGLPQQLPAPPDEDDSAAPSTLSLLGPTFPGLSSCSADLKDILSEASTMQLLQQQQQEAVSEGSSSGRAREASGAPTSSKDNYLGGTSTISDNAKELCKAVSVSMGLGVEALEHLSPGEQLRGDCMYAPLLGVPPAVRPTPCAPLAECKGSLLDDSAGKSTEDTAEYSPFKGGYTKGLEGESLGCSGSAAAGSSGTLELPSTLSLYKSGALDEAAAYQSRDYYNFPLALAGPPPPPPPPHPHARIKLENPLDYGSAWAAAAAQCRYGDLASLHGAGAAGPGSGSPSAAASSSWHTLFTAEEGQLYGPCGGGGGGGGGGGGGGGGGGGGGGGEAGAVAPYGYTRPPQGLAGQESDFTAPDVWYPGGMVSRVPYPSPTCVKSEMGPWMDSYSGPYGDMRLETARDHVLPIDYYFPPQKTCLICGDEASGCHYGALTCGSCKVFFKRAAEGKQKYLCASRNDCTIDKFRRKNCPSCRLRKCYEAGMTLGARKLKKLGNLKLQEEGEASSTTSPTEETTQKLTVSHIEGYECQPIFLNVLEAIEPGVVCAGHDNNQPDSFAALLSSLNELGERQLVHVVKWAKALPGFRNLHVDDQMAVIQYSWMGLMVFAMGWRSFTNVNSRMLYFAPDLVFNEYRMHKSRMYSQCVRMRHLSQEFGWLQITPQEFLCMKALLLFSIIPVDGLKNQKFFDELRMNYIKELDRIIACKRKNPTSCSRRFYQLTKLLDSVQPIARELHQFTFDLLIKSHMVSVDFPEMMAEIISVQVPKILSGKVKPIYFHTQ
Estrogen receptor beta (Homo sapiens), sequence (Q92731 whole entry, looked up): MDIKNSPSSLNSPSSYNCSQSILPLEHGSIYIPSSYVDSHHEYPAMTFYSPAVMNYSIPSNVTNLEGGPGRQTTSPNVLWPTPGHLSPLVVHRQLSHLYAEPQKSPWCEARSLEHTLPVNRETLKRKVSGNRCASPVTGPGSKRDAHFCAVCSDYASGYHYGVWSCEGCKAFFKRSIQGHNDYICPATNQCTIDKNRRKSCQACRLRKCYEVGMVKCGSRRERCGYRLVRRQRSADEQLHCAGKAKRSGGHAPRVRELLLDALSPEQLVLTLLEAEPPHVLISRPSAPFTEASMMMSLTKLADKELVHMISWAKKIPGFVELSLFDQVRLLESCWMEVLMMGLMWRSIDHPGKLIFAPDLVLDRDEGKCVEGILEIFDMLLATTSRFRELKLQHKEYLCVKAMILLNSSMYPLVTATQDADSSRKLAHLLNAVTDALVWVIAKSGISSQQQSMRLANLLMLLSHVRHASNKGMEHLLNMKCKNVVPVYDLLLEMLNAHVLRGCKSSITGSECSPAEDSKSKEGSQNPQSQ
Thyrotropin-releasing hormone receptor (Homo sapiens), sequence (P34981 whole entry, looked up): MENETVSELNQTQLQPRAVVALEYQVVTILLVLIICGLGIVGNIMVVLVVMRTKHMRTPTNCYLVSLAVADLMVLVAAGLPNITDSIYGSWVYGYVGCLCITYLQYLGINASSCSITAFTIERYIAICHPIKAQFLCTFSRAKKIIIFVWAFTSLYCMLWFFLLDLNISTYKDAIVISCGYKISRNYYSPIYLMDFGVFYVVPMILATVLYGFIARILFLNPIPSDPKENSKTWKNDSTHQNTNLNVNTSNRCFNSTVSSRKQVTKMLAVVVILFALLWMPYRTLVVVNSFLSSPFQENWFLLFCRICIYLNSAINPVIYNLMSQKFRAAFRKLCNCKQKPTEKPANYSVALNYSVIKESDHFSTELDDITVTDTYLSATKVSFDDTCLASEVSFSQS
Thyrotropin receptor (Homo sapiens), sequence (P16473 whole entry, looked up): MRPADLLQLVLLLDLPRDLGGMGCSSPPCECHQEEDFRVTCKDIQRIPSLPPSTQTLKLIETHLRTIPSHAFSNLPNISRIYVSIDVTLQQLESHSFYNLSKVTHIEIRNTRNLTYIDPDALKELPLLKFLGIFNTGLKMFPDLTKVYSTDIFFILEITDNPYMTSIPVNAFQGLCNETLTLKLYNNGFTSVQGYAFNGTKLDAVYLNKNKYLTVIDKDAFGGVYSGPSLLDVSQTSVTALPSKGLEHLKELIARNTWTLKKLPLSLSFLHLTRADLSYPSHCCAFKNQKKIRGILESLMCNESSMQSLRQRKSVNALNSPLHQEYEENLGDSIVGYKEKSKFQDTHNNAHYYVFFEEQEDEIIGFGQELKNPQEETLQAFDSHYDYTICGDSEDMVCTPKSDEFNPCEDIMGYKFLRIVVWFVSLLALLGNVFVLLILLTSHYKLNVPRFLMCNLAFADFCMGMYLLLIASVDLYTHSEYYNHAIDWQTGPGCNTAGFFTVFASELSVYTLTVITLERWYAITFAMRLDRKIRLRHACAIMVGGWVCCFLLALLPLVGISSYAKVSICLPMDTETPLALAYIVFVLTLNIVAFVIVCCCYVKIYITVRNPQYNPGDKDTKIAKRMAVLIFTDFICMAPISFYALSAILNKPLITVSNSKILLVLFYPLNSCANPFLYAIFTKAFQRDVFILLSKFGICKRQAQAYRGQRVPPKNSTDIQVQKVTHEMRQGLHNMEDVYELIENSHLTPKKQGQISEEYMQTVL
Progesterone receptor (Homo sapiens), sequence (P06401 whole entry, looked up): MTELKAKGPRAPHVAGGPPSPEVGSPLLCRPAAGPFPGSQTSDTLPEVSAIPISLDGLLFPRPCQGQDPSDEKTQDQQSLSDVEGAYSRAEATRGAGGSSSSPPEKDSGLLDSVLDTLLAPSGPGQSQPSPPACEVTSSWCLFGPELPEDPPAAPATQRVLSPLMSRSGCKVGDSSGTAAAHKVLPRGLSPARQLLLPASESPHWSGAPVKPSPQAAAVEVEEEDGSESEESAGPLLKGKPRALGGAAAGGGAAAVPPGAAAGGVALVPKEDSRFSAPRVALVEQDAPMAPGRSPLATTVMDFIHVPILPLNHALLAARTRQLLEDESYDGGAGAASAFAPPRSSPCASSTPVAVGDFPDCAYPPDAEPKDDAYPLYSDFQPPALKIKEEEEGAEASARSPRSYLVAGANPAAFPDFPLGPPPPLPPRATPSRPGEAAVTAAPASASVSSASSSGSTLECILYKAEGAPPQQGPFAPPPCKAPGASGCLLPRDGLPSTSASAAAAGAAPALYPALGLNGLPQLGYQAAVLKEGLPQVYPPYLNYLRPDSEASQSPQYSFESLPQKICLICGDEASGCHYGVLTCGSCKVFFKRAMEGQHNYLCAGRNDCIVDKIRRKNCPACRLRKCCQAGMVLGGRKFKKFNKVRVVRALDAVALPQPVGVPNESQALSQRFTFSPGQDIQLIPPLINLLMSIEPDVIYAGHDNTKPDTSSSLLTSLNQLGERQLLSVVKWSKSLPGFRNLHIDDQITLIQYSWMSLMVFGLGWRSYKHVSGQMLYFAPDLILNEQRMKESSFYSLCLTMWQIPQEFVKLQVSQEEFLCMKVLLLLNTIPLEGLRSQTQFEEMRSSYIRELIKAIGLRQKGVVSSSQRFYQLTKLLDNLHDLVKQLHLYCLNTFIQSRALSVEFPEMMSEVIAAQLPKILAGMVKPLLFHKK

| Structure (SMILES) | Potency [1] | Potency [2] | Potency [3] | Potency [4] | Potency [5] | Potency [6] | Potency [7] | Potency [8] | Potency [9] | Potency [10] | Potency [11] | Potency [12] | Potency [13] | Potency [14] | Potency [15] | Potency [16] | outcome [17] | Potency [18] | outcome [19] | Potency [20] |
| --- | --- | --- | --- | --- | --- | --- | --- | --- | --- | --- | --- | --- | --- | --- | --- | --- | --- | --- | --- | --- |
| CC1(C)C(C(=O)OC(C#N)c2cccc(Oc3ccccc3)c2)C1(C)C (centres undefined) | inactive | 48.9 µM (active) | inactive | inactive | inactive | inactive | inactive | 61.6 µM (active) | inactive | inactive | 24.5 µM (active) | inactive | inactive | inactive | inactive | inactive | inactive | inactive |  |  |
| Clc1cccc(C(Cl)(Cl)Cl)n1 | inactive | inactive | inactive | inactive | inactive | inactive | inactive | inactive | inactive | inactive | inactive | inactive | inactive | inactive | inactive |  |  | inactive | inactive | inactive |
| Brc1ccc(Br)cc1 | inactive | inactive | inactive | inactive | inactive |  | inactive | inactive | inactive | inactive | inactive |  | inactive | inactive | inactive |  |  | inactive |  | inactive |
| CCOC(=O)c1ccccc1N | inactive | inactive | inactive | inactive | inactive | inactive | inactive | inactive | inactive |  | inactive | inactive | inactive | inactive | inactive | inactive | inactive | inactive |  | inactive |
| C=CC(Cl)CCl (centres undefined) | inactive | inactive | inactive | inactive | inactive |  | inactive | inactive | inactive | inactive | inactive | inactive | inactive | inactive | inactive | inactive | inactive | inactive | inactive | inactive |
| CCCCCCCCCCCCCl | inactive | inactive | inactive | inactive | inactive | inactive | inactive | inactive | inactive | inactive | inactive |  | inactive | inactive | inactive | inactive | inactive | inactive |  | inactive |
| Cc1cc(Cl)ccc1N=CN(C)C | inactive | inactive | inactive | inactive | inactive |  | inactive | inactive | inactive | inactive | inactive | inactive | inactive | inactive | inactive | inactive | inactive | inactive |  | inactive |
